Test results taken from PubChem BioAssay (NCATS).
Records with an inconclusive call do not appear. Entries that show only a call come without a potency. Unmarked numbers belong to inactive results. Calls of active or inactive are those of the source. The call rests on the fitted dose curve; in most records, active means well fitted cell-killing curve with a large enough effect; inconclusive means small, poorly fitted or top-dose-only effect; inactive means no such curve, though single readings can be large or run the other way.
Potency means the concentration at half of the fitted maximal effect.

Assay: qHTS of pediatric cancer cell lines to identify multiple opportunities for drug repurposing: Primary screen for NB1643 cells (AID 1347099); further: nearly all actives have a fitted effect of over 50% in size
Conditions: NB1643 neuroblastoma viability, CellTiter-Glo luminescence, 48 h; series mostly up to 46 µM
Excerpt: Drug repurposing or repositioning has been offered as a strategy for drug development in oncology programs. This approach has special potential for childhood cancers and other rare or orphan diseases, where the expected return on new drug development has been a disincentive to pharmaceuticals. […] In this project we exploit the poly-pharmacology of drugs to discover new indications via phenotypic screening of a panel of 19 well-characterized cell lines derived from solid tumors seen in children and adolescents. The goal is to identify approved drugs with previously unrecognized anticancer properties that has the potential to reveal new mechanisms and biological processes involved in carcinogenesis or drug resistance. We employed a titration-based paradigm (quantitative high-throughput screening or qHTS), where all compounds were tested at multiple concentrations for their effect on cell viability. Concentration-response curves (CRCs) were derived directly from the primary screen, and both potency and efficacy values were used to identify compounds with robust bioactivity profiles. We screened the NIH Chemical Genomics Center (NCGC) Pharmaceutical Collection (NPC) and Mechanism Interrogation Plate (MIPE) small molecule collections of approved and investigational compounds against these cell lines; and measured metabolically active cells after 48 hours of compound treatment as a proxy for cell viability. […] Assay Submitter: Nathalia J. Martinez, National Center for Advancing Translational Sciences, National Institutes of Health, Rockville, MD, USA; email: natalia.martinez@nih.gov Shen, M et al. Quantitative high-throughput phenotypic screening of pediatric cancer cell lines identifies multiple opportunities for drug repurposing. Oncotarget 2017 Dec 19;9(4):4758-4772. PMID 29435139.
The cells were obtained from University of North Carolina (UNC), Pediatric Preclinical Testing Program (PPT), and Coriell Institute (CI). qHTS cell viability assay: Cells were assayed in growth media at a density of 500-1,000 cells/well. Five microliters of cells were dispensed into 1,536-well, white, solid-bottom, TC-treated plates (Greiner Bio One) using a multidrop dispenser and incubated at 37 degrees C, 5% CO2, under a humidified atmosphere for 5 hours. Twenty-three nanoliters of compounds and controls (neutral control DMSO or positive control bortezomib at final concentration of 2.3 µM) were subsequently transferred by Kalypsys pintool. For primary screens, the MIPE collection was tested at 11-point dilutions (final concentrations range from 0.78 nM to 46 µM) and the NPC collection at 8-point dilutions (final concentrations range from 0.59 nM to 46 µM). Compounds tested in follow-up screens were assayed at 11-point dilutions. Cells were incubated for 48 hours, followed by addition of 3 µL of CellTiter-Glo (Promega). After a 15 min incubation at room temperature, samples were analyzed for luminescence intensity using a ViewLux High-throughput CCD imager equipped with clear filters.
With `COc1ccnc2c1CCCCC2S(=O)c1nc2ccccc2[nH]1` (stereo not given) the Potency was “inactive”.
For `CO[C@@]1(NC(=O)Cc2cccs2)C(=O)N2C(C(=O)O)=C(COC(N)=O)CS[C@@H]21`, the Potency was “inactive”.
For `c1ccc2sc(SSc3nc4ccccc4s3)nc2c1`, the Potency was “inactive”.
In the case of `O=C1CN(/N=C/c2ccc([N+](=O)[O-])o2)C(=O)N1`, the Potency is reported as “inactive”.
For `Nc1cc(-c2ccncc2)c[nH]c1=O`, the Potency was “inactive”.
With `CC(C)(C)c1nnc(NS(=O)(=O)c2ccc(N)cc2)s1` the Potency was “inactive”.
With `Nc1ccc(C(=O)O)c(O)c1` the Potency was “inactive”.
For `CC(=O)SCC(CC(=O)c1ccc(C)cc1)C(=O)O` (stereo not given), the Potency was “inactive”.
With `Clc1ccccc1-c1nc(-c2ccncc2)no1` the Potency was “inactive”.
In the case of `NC(=O)C(c1ccccc1)(c1ccccc1)[C@@H]1CCN(CCc2ccc3c(c2)CCO3)C1`, the Potency is reported as “inactive”.
In the case of `Cc1c(C(=O)O)c(O)cc2c1C(=O)c1c(O)c([C@@H]3O[C@H](CO)[C@@H](O)[C@H](O)[C@H]3O)c(O)c(O)c1C2=O`, the Potency is reported as “inactive”.
In the case of `O=C(OCc1ccccc1)c1ccccc1`, the Potency is reported as “inactive”.
With `CCOc1ccc2nc(S(N)(=O)=O)sc2c1` the Potency was “inactive”.
With `CC(C(=O)O)c1ccc(C(=O)c2cccs2)cc1` (stereo not given) the Potency was “inactive”.
In the case of `Nc1c(CC(=O)O)cccc1C(=O)c1ccc(Br)cc1`, the Potency is reported as “inactive”.
With `N=C(N)N` the Potency was “inactive”.
For `Nc1ccc(O)c(C(=O)O)c1`, the Potency was “inactive”.
In the case of `CNC(=O)c1c(I)c(NC(=O)CCCCC(=O)Nc2c(I)c(C(=O)O)c(I)c(C(=O)NC)c2I)c(I)c(C(=O)O)c1I`, the Potency is reported as “inactive”.
With `CN1CCN(c2cc3c(nn2)Oc2ccccc2N3C)CC1` the Potency was “inactive”.
For `O=C(Nc1ccc(C(=O)O)c(O)c1)c1ccccc1`, the Potency was “inactive”.
In the case of `c1ccc2sc(SN3CCOCC3)nc2c1`, the Potency is reported as “inactive”.
In the case of `CC(N)C(=O)OC(C)(C)Cc1ccc(Cl)cc1` (stereo not given), the Potency is reported as “inactive”.
With `CCCCCCCCCCCCOCCO` the Potency was “inactive”.
For `CCCCCCCCCCCCCCCC(=O)OC(C)C`, the Potency was “inactive”.
For `CN(C)CCn1nnnc1SCC1=C(C(=O)O)N2C(=O)[C@@H](NC(=O)Cc3csc(N)n3)[C@H]2SC1`, the Potency was “inactive”.
For `N=C1N=C(N)c2cc3ccccc3cc21`, the Potency was 19.3 µM (active).
With `C=CCCCCCCCCC(=O)O` the Potency was “inactive”.
For `Cc1[nH]cnc1CN1CCc2c(c3ccccc3n2C)C1=O`, the Potency was “inactive”.
For `O=C(O)Cc1ccc(-c2ccccc2)cc1`, the Potency was “inactive”.
With `Cc1ccc(O)c(-n2nc3ccccc3n2)c1` the Potency was “inactive”.
For `CCCCC1C(=O)N(c2ccccc2)N(c2ccc(O)cc2)C1=O` (stereo not given), the Potency was 6.68 µM (active).
For `C/C(=N\O)c1ccc(OCC(=O)N2CCCCC2)cc1`, the Potency was “inactive”.
With `O=C(O)Cc1ccc2c(c1)C(=O)c1ccccc1CO2` the Potency was “inactive”.
With `O=C(O)Cc1cccc(-c2cc(CCCCCCc3ccc(O[C@H]4O[C@H](CO)[C@@H](O)[C@H](O)[C@@H]4O)c(-c4cccc(CC(=O)O)c4)c3)ccc2O[C@H]2O[C@H](CO)[C@@H](O)[C@H](O)[C@@H]2O)c1` the activity change, negative = cytotoxic was 1.92% [at 0.597 µM].
For `c1ccc(CCNc2nc(-c3ccccc3)cs2)cc1`, the Potency was “inactive”.
In the case of `CC(=O)c1ccc(OCC(=O)N2CCCCC2)cc1`, the Potency is reported as “inactive”.
In the case of `O=c1[nH]c2ccccc2n1CCCN1CCN(C(c2ccccc2)c2ccccc2)CC1`, the Potency is reported as “inactive”.
With `CC(C(=O)O)c1ccc2c(c1)[nH]c1ccc(Cl)cc12` (stereo not given) the Potency was “inactive”.
For `C[N+]1(C)[C@@H]2CC(OC(=O)[C@H](CO)c3ccccc3)C[C@H]1[C@@H]1O[C@@H]12` (stereo not given in full), the Potency was “inactive”.
For `COc1cc2c3cc1Oc1cc(ccc1O)C[C@@H]1c4c(cc(OC)c(O)c4Oc4ccc(cc4)C[C@@H]3N(C)CC2)CC[N+]1(C)C`, the Potency was “inactive”.
